Screens (PubChem BioAssay)
In the library only some 7.9% were active in any assay of this set; here they are far more common.
HT1080-NT tox: kills 2HG-producing HT-1080-NT fibrosarcoma cells. HT-1080-NT fibrosarcoma viability, CellTiter-Glo ATP luminescence, 48 h. Potency, µM (series often up to 46.1 µM), without a hit: at the top dose activity, negative = less viability, usual class: cytotoxic. actives 1.6% (n = 360,000). AID 686970;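 further: NT is the 2HG producing partner of a matched IDH1 knockdown line; 0% = DMSO-treated cells and -100% = media-only wells without cells; nearly all actives have a fitted effect of over 55% in size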
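Viability of the 2HG-overproducing fibrosarcoma line after 48 hours of compound exposure at 37 degrees C was determined by luminescence with CellTiter-Glo, and concentration-effect curves were then fitted and categorized.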
HT1080 IDH1KD tx: toxicity to HT-1080 IDH1 knockdown cells (counter line); HT-1080 IDH1 knockdown viability, ATP luminescence, 48 h; Potency, µM (top dose mostly 46.1 µM), for inactives: top-dose activity, negative = toxicity, usual class: cytotoxic; actives 2% (n = 360,000);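 further: 0% = DMSO wells and -100% = cell-free medium wells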
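After a 2 h attachment period, IDH1KD HT-1080 cells took pin-transferred compound for 48 h at 37 °C; ATP-based luminescence after 10 min room-temperature reagent incubation reported viability.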
KB-V1 MDR tox: KB-V1 MDR subline cytotoxicity; KB-V1 MDR cells viability, CellTiter-Glo, 72 h; Potency, µM (highest dose often 46.1 µM), actives largely listed as cytotoxic; actives 3.4% (n = 400,000); further: on the % scale 0 is the no-effect control and ±100 the full control effect; nearly all actives have a fitted effect of over 60% in size
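Drug-selected KB-V1 cells, grown in DMEM lacking phenol red with 10% FBS, receive compound titrations; after three days at 37 degrees C, surviving cell ATP is quantified by CellTiter-Glo luminescence and responses normalized and curve-fitted.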
SW480 rereplic: inducers of DNA re-replication in SW480 colon cancer cells; SW480 DNA re-replication, Hoechst DNA content imaging, 48 h; Potency, µM (top dose mostly 46.1 µM), without a hit: top-dose re-replication activation, usual class: activators; AID 624297; actives 1.8% (n = 340,000); further: % of control where 0% means no effect; nearly all actives have a fitted effect of over 55% in size
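Image-based DNA-content assay: after two days of treatment, nuclei were labelled with the DNA dye Hoechst and imaged, and hits were compounds raising the count of nuclei showing high fluorescence intensity.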
MCF10A rereplic: induces DNA re-replication in MCF 10a normal breast cells; Potency, µM (top dose mostly 46.1 µM), for the others: top-dose activity, positive = re-replication, actives largely listed as activators; AID 624296; actives 2.9% (n = 350,000); MCF 10A DNA re-replication, Hoechst nuclear intensity, 48 h; further: % of control where 0% means no effect; nearly all actives have a fitted effect of over 50% in size
KB-3-1 cytotox: KB-3-1 parental cell cytotoxicity. AID 1347075. actives 1.4% (n = 400,000). KB-3-1 viability, CellTiter-Glo ATP luminescence, 72 h. Potency, µM (highest dose often 46.1 µM), usual class: cytotoxic; further: on the % scale 0 is the no-effect control and ±100 the full control effect; nearly all actives have a fitted effect of over 60% in size
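Cytotoxicity measured as CellTiter-Glo luminescence after 72 h at 37 C. Compound titrations were pinned onto drug-naive KB-3-1 parental adenocarcinoma cells grown in DMEM with 10% FBS, and normalized data fitted to concentration-response curves.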
The depositor's hits bear a star; i = inactive; ? = inconclusive; . = no result given; ! = not active in a repeat. The call rests on the fitted dose curve; in most records, active means well fitted curve in the direction sought with a large enough effect; inconclusive means small, poorly fitted or top-dose-only effect, or another doubt; inactive means no such curve, though single readings can be large; an effect the other way counts as inactive or inconclusive. Potency means the concentration at half of the fitted maximal effect.

SMILES	HT1080-NT tox	HT1080 IDH1KD tx	KB-V1 MDR tox	SW480 rereplic	MCF10A rereplic	KB-3-1 cytotox
CN(C)c1ccc(Cn2ccc3ccccc32)cc1	.	.	i	.	.	i
O=C1OCCN1C(=O)[C@H]1[C@H](c2ccc(Cl)cc2)C(c2cccc(Cl)c2)=NN1c1ccccc1	-17.1%	-19.9%	i	11.6µM*	?	i
Cn1c(=O)oc2cc(S(=O)(=O)N3CCCC(C(=O)NCCc4ccccc4)C3)ccc21 (configuration not stated)	.	.	i	.	.	i
COc1ccc2nc(C)cc(SCC(=O)NNC(=O)COc3ccccc3)c2c1	0.1%	7.9%	?	-6.3%	7.0%	i
COC(=O)c1ccc(CSc2ccc3nnc(-c4ccc(OC)c(OC)c4)n3n2)o1	5.8%	2.7%	7.31µM*	-17.8%	-0.8%	i
CC(O)(c1cccc(F)c1)c1nc(-c2cccc(C(F)(F)F)c2)cs1 (configuration not stated)	20.6µM*	?	i	.	.	i
COc1ccc(C(CCN2CCOCC2)c2c(O)cc(OC)cc2OC)cc1 (configuration not stated)	-0.6%	3.4%	i	?	24.5%	i
COc1ccccc1N1CCN(Cc2ccc(O)c3ncccc23)CC1	0.141µM*	0.159µM*	?	?	?	5.17µM*
COc1ccccc1CNC(=O)C(NS(=O)(=O)c1cccs1)C(C)C (configuration not stated)	.	.	?	.	.	i
Cc1ccnc(N2CCCC(C(=O)Nc3ccc(C)c(C)c3)C2)n1 (configuration not stated)	-1.1%	9.4%	i	-7.0%	16.4µM*	i
COc1ccc(NC(=O)C(=O)N2N=C(C(C)C)CC2(O)C(F)(F)F)cc1 (configuration not stated)	?	8.91µM*	i	?	?	i
CC(C)(C)c1ccc(CC(=O)N2CCC2(C)C(=O)Nc2cnc3ccccc3c2)cc1 (configuration not stated)	?	?	16.4µM*	.	.	?
O=C(O)c1c(-c2ccc(Cl)cc2)cn2ccccc12	12.4%	10.4%	i	18.4µM*	?	i
CCOC(=O)c1c(C)nn(-c2ccc(NC(=O)/C=C/C(=O)O)cc2)c1C	5.2%	20.6%	i	-5.8%	-1.7%	i
Cc1ccc(S(=O)(=O)Nc2ccc3c(c2)CCC3)cc1	-25.2%	-28.4%	20.6µM*	-96.1%	12.4%	?
O=S(=O)(N/N=C/c1cn(Cc2ccccc2)c2ccccc12)c1ccccc1	-12.4%	-24.0%	20.6µM*	18.4%	?	?
O=C(c1cn(-c2ccccc2)nc1-c1ccccc1)N1CCN(c2ccccn2)CC1	?	-22.7%	20.6µM*	?	?	?
COc1ccc(CNC(=O)C2CC(c3cc(C(F)(F)F)cc(C(F)(F)F)c3)=NO2)cc1 (configuration not stated)	9.5%	8.5%	?	-8.6%	6.51µM*	?
Cc1ccc(S(=O)(=O)CC(=O)Nc2ccccn2)cc1	0.0%	1.3%	i	-7.8%	5.2%	i
COc1ccc(C(=O)N2CCCC(c3cc(C(=O)NCc4cccnc4)no3)C2)cc1 (configuration not stated)	0.9%	-10.5%	i	.	.	i
CCCCN1C(=O)C(CC(=O)NC(c2ccccc2)c2ccccc2)CC(C(=O)N(C(C)C)C(C)C)=C1C (configuration not stated)	-3.1%	6.7%	?	.	.	i
COc1ccc(-c2nnc(SCc3nnc(-c4cccs4)o3)n2CC2CCCO2)cc1 (configuration not stated)	3.9%	3.1%	4.61µM*	-1.4%	-9.2%	i
Cc1cccc2c1-c1sc(C(=O)Nc3nccs3)cc1CO2	-7.0%	-1.4%	i	7.31µM*	3.66µM*	i
Cc1ccccc1CNc1ncnc2c1ncn2C1OC(CO)C(O)C1O (configuration not stated)	.	.	.	-3.3%	12.9%	.
COc1ccc(-c2cc(-c3c(O)c(OC)c4occc4c3OC)[nH]n2)cc1	?	?	13µM*	?	?	?
O=C1NC(c2ccc(Br)cc2)Nc2sc3c(c21)CCC3 (configuration not stated)	5.0%	26.4%	i	-9.5%	1.1%	i
COc1ccc(NC(=O)N2CCCC(c3nc(-c4ccc(C(C)C)cc4)no3)C2)cc1 (configuration not stated)	11.2µM*	?	8.2µM*	8.0%	?	?
